Screens: PubChem BioAssay, several laboratories
This is a sample that favours compounds with a hit; in the whole collection about 1.2% have one here.
Platelet DG rel: modulates dense granule release in human platelets. human platelet-rich plasma, SFLLRN dense granule ATP release, luminescence. actives 0.22% (n = 300,000). inhibition, %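 (compounds screened at 7.5 µM in platelet-rich plasma)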;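 active means mean replicate score, as percent of positive control, at or above 50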
GRK2 inh: blocks RNA aptamer binding to human GRK2. P25098. actives 0.59% (n = 330,000). inhibition of aptamer binding, % at 10 µM. bead flow cytometry, FAM-aptamer displacement from GRK2;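 active means inhibition of aptamer binding above 40%, roughly 3 SD of noise, on plates passing a quality check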;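 further: median bead fluorescence of bound FAM aptamer so fluorescent compounds give negative values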
Target sequence (P25098 whole entry, looked up): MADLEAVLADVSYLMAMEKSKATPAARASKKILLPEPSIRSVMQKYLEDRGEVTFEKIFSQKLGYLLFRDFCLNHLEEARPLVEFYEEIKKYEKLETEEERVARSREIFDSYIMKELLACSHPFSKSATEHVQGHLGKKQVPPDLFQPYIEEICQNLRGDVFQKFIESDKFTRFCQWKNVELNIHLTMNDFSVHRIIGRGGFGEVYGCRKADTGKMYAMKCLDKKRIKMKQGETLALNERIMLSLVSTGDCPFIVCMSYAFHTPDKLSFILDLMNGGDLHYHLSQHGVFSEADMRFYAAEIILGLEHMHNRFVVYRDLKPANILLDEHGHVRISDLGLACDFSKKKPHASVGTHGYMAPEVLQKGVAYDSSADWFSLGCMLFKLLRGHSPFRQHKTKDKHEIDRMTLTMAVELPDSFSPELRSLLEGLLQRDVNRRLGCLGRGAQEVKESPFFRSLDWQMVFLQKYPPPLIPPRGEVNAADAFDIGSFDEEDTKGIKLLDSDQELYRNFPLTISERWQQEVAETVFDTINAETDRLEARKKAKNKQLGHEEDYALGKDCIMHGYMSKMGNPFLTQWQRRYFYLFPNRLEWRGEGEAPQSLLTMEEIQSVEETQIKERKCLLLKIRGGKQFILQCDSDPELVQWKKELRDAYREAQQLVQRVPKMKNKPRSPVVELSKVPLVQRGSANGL
MIN6 prolif: induces beta-cell replication in MIN6 cells; proliferation, % at 10 µM; AID 2380; actives 0.29% (n = 330,000); MIN6 cells proliferation, ATPlite luminescence, 48 h; cells starved in 0.2% serum; 100% = growth in 10% serum;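 active means compounds whose signal lies at least 3.5 SD above the mean of all wells on their plate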;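 further: 0% = DMSO-treated cells in low-serum medium and 100% = 10% serum control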
NTR1 agonist: agonists of human neurotensin receptor NTR1. activation, % at 20 µM. NTR1-U2OS beta-arrestin-GFP spot imaging, agonist mode. actives 0.17% (n = 330,000). P30989;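 active means activation at or above 40% of the spot to cytoplasm intensity ratio, with at least 20 cells analyzed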;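 further: 0% = DMSO without peptide and 100% = 100 nM NTR1 peptide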
GRK2 CP1: human GRK2 inhibition confirmation, cherry pick 1. shares compounds with GRK2 inh. bead-bound GRK2, FAM-aptamer displacement, flow cytometry. aptamer displacement, % at 10 µM. actives 4% (n = 2,000). AID 504451;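 active means aptamer displacement above 40%, near three times the noise of non-fluorescent compounds, on plates passing quality checks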;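 further: negative values mostly reflect intrinsic compound fluorescence rather than true enhancement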
Aptamer quench SP: aptamer fluorescence quenching in GRK2 counter-screen; 2,000 tested, under 10 active; fluorescence response (% of DMSO), % at 10 µM; Carboxyfluorescein RNA aptamer on beads, flow cytometry quenching; active compounds read low; shares compounds with GRK2 inh;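 active means compounds that quench the bead-bound fluorescent RNA probe, cutting fluorescence to under half of the solvent control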;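 further: counterscreen run without GRK2 so only probe quenching by compound is measured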
GRK2 CP2: confirmation of human GRK2 inhibitors binding RNA aptamer site | inhibition of aptamer binding, % at 10 µM | AID 504782 | bead-bound GRK2, FAM-aptamer displacement, flow cytometry | 360 tested, under 10 active | shares compounds with GRK2 inh;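 active means inhibition of aptamer binding above 40%, about triple the noise seen with nonglowing compounds, on plates passing quality control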;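 further: negative values mostly come from compounds that fluoresce themselves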
FAM quench CP2: quenches fluorescent RNA aptamer, GRK2 hit artifact; shares compounds with GRK2 inh; carboxyfluorescein RNA aptamer beads, flow cytometry quenching; active compounds read low; fluorescence response vs DMSO, % at 10 µM; 360 tested, under 10 active; AID 588494;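 active means response vs DMSO under 50%, meaning signal dropped by over half, treated as fluorescence quencher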;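 further: labelled aptamer on streptavidin beads without GRK2 as a quench counter-screen; 100% = bead fluorescence of DMSO wells and lower means quenching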
* marks the source's active call; other numbers are inactive results; u = inconclusive; x = no result shown.

SMILES	Platelet DG rel	GRK2 inh	MIN6 prolif	NTR1 agonist	GRK2 CP1	Aptamer quench SP	others
Fc1ccc2c(c1)C(c1ccc(N3CCOCC3)cc1)=NNC(c1cccs1)=N2	0	6	-4	7	x	x
COc1cccc(-c2c(NC(C)=O)n(C)c3ccccc3c2=O)c1	-3	46*	1	-1	-2	101
Cc1noc(C)c1COc1ccccc1C(=O)N(C)CC(=O)Nc1ccc(F)c(F)c1F	x	0	-2	-1	x	x
CC12CCC(=O)N1c1c(sc3nc(N4CCOCC4)c4c(c13)CCCC4)C(=O)N2 (configuration not stated)	-6	45*	-1	-2	22	80
O=c1c(NCCc2ccccc2)c(-c2ccccc2)c1=O	-4	0	-4	1	x	x
CCN(C(=O)Cn1nc(C)c([N+](=O)[O-])c1C)c1c(N)n(Cc2ccccc2)c(=O)[nH]c1=O	3	0	2	2	x	x
O=C(N/N=C/c1ccsc1)c1c[nH]c2ccccc12	10	0	-3	1	x	x
O=C(CCc1n[nH]c(=O)[nH]c1=O)N/N=C/c1ccco1	2	44*	2	0	25	96
Cc1ccnc(NC(=O)c2cccc(S(=O)(=O)N3CCN(c4ccccc4)CC3)c2)c1	3	0	-5	0	x	x
CCOC(=O)c1cc2cc([N+](=O)[O-])cc(OC)c2oc1=O	2	0	-1	0	x	x
O=C(NNC1CC(=O)N(c2ccccc2)C1=O)c1cccnc1 (configuration not stated)	23	0	-1	-1	x	x
Cc1ccc(-c2ccc(CCC(=O)O)n2CC(=O)O)cc1	-2	89*	0	1	3	98
CC(C)[C@H](NC(=O)C1CC(=O)N(c2ccc(F)cc2)C1)C(=O)N1CCCCC1 (some centres not stated)	-2	0	-1	1	x	x
COC(=O)c1ccc(N)cc1O	0	1	0	1	x	x
O=C(CSc1n[nH]c(-c2ccc(Br)cc2)n1)N1CCOCC1	x	20	-2	0	-2	101
COc1ccccc1CNC(=O)C1CCN(S(=O)(=O)c2ccc(-n3cnnn3)cc2)CC1	6	0	0	1	x	x
Cc1ccc(S(=O)(=O)Nc2cccc(C(=O)N3CCC(C(N)=O)CC3)c2)cc1	x	61*	2	0	3	97
COc1cccc(OC)c1OC(=O)C1CC(=O)N(c2ccc3c(c2)OCCO3)C1 (configuration not stated)	x	2	1	0	x	x	GRK2 CP2=30;FAM quench CP2=104
Cn1ccc2cc3c(cc21)CCN3C(=O)Nc1cccnc1	x	57*	-4	-1	-13	72
CC(=O)Oc1cccc(-c2nc3ccccc3c(=O)o2)c1	2	1	-1	2	x	x
CCOC(=O)c1cccc(C2=CC(=O)CC(C)(C)C2)c1	x	1	-1	1	x	x
O=C(Nc1ccc(-c2nc3ccccc3[nH]2)cc1)c1ccco1	0	1	-3	2	x	x
COc1ccccc1C(=O)Nc1c2c(nn1-c1ccc([N+](=O)[O-])cc1)CS(=O)(=O)C2	1	0	8	4	x	x
Cc1c(NC(=O)CN2C(=O)C3C4C=CC(C4)C3C2=O)c(=O)n(-c2ccccc2)n1C (configuration not stated)	-2	1	-1	-1	x	x
Cc1ccc(C(=O)N/N=C/c2cc(Br)ccc2O)cn1	-10	73*	-3	2	-1	93
SMILES	Platelet DG rel	GRK2 inh	MIN6 prolif	NTR1 agonist	GRK2 CP1	Aptamer quench SP	others
CC1CCN(CCOCCOc2ccccc2Br)CC1	-12	95*	3	0	-2	98
CNC(C)C(=O)NC(C(=O)N1CCCC1C(=O)NNc1ccccc1)C(C)C (configuration not stated)	x	67*	-4	-1	10	94
COc1ccc(NC(=O)CON=CC(=O)Nc2ccc(C)cc2)c(OC)c1	x	8	0	1	x	x
CSc1cccc(NC(=O)c2nnn(CC(=O)Nc3cc(C)cc(C)c3)c2N)c1	-3	0	-1	-1	x	x
COc1ccc(N(C(=O)Cc2cccs2)C(C(=O)NC2CCCC2)c2ccncc2)cc1 (configuration not stated)	4	1	0	0	x	x
Cc1cc(NC(=O)CN(C)CC(=O)Nc2ccc(F)c(F)c2F)no1	x	0	-3	1	x	x
O=C(O)Cc1ccc(-c2ccccc2-c2ccccc2)cc1	-28	98*	-1	-1	3	103
O=C(NC1CC1)c1cccc(Nc2ccc(-c3ccc4c(c3)OCCO4)nn2)c1	-4	3	-6	6	11	103
COc1ccc(C)cc1NC(=O)CCCN1C(=O)CN(C)C1=O	x	0	5	0	x	x
Cn1nc2c3cc(F)ccc3n(Cc3ccc(F)cc3)cc-2c1=O	-1	0	-3	-1	x	x
Cc1cccc(N(C(=O)c2ccco2)C(C(=O)NC2CCCC2)c2ccco2)c1C (configuration not stated)	6	x	2	-1	x	x
CCc1nnc(NS(=O)(=O)c2ccc(NCc3ccccc3O)cc2)s1	u	1	-1	2	x	x
CC1(C)CC(=O)/C(=C(\O)c2ccccc2)C(=NCCO)C1	-6	1	-4	2	x	x
O=C(CSc1ccc2c(c1)OCCO2)Nc1ccc(Br)cc1	0	2	0	10	x	x
O=C(NCC1CCCN(C(=O)NCc2ccccc2)C1)c1ccc2c(c1)OCO2 (configuration not stated)	-6	0	-2	0	-1	93
Cc1ccc(NC(=S)NCc2ccccc2)cc1[N+](=O)[O-]	1	8	-4	1	x	x
CCCN1CCN(CCCNC(=O)C(CC)n2nc(C)c3sc4ccccc4c3c2=O)CC1 (configuration not stated)	4	62*	0	0	-2	96
